Measured values as given in PubChem BioAssay AID504329 (Southern Research Specialized Biocontainment Screening …, 2011).
Among all 340,000 compounds or so, about 1,000 (0.29%) were called active. Cut-off read from the data, not from the text of the source: inconclusive = inhibition above about 27% without an active follow-up result; inactive = below that. These entries were drawn from the full list. Results with a measured potency or affinity are listed apart.

Experiment: NS1A inhibition, H1N1 influenza, cell based functional assay (AID 504329)
Details: percent inhibition, at 12.5 µM, hits give high values

Row | SMILES | inhibition
1 | COc1ccc(NC(=O)COC(=O)c2ccc3ccccc3n2)cc1 | -0.01% (inactive)
2 | CCN(CC)c1ccc(NC(=O)COC(=O)c2ccc3ccccc3n2)cc1 | 17.3% (inactive)
3 | O=C(Nc1ccn(CCCNCc2ccccc2)c(=O)n1)OCc1ccccc1 | -1.35% (inactive)
4 | CCN(CC)c1ccc(CN2CC=C(c3ccc(F)cc3)CC2)cc1 | 23.1% (inactive)
5 | COc1cc(CN2CC=C(c3ccc(F)cc3)CC2)cc(OC)c1 | -3.66% (inactive)
6 | N[C@@H](Cc1ccc(O)cc1)c1nnc([C@H](CO)NC(=O)C2CCNCC2)o1 | -21.5% (inactive)
7 | COc1ccccc1C=NNC(=O)c1ccccc1OCCOc1ccccc1 | -1.44% (inactive)
8 | COc1ccc(CCc2nnc(N)s2)cc1OC | -1.61% (inactive)
9 | CCOC(=O)c1cc(-c2ccc(Cl)s2)[nH]n1 | 0.06% (inactive)
10 | O=C1NC(=O)N(Cc2ccco2)C(=O)/C1=C/C=C/c1ccco1 | -3.06% (inactive)
11 | CCN(CC)c1ccc(/C=C2/C(=O)NC(=O)N(Cc3ccco3)C2=O)cc1 | 7.25% (inactive)
12 | Cn1cccc1/C=C1\C(=O)NC(=O)N(Cc2ccco2)C1=O | 3.7% (inactive)
13 | NC(=O)C1CCN(/C=C2\C(=O)NC(=O)N(Cc3ccco3)C2=O)CC1 | -5.38% (inactive)
14 | COC(=O)c1ccc(NC(=O)CNS(=O)(=O)c2cccs2)cc1 | 1.39% (inactive)
15 | COc1ccc(C(=O)N/N=C(\C)CC(=O)Nc2ccccn2)cc1OC | 1.35% (inactive)
16 | COc1ccc(C(=O)N/N=C/c2ccccn2)cc1OC | 0.68% (inactive)
17 | COc1cc(NC(=O)c2ccccn2)cc(OC)c1OC | -8.83% (inactive)
18 | COc1cc(C(=O)N/N=C(\c2ccccc2)c2ccccn2)cc(OC)c1OC | 8.37% (inactive)
19 | COc1ccc(NC(=S)N2CCN(Cc3ccccc3)CC2)c(OC)c1 | -3.28% (inactive)
20 | Fc1cccc(-c2oncc2-c2nnnn2-c2ccc(Cl)cc2)c1 | 12.9% (inactive)
21 | CCOC(=O)c1ccc(NC(=O)CCNS(=O)(=O)c2cc(Br)cnc2N)cc1 | 1.26% (inactive)
22 | CN1CCN(C2=C(Cl)C(=O)c3ccccc3C2=O)CC1 | -8.61% (inactive)
23 | O=C1C(Cl)=C(N2CCC(C(=O)O)CC2)C(=O)c2ccccc21 | 0.19% (inactive)
24 | C[C@H](CO)N1C[C@H](C)[C@H](CN(C)Cc2ccccc2)Oc2c(NC(=O)Nc3ccc(F)cc3)cccc2C1=O | -3.95% (inactive)
25 | Cc1ccc(C(=O)OCC(=O)c2ccc(Cl)s2)s1 | 1.17% (inactive)

Row | SMILES | inhibition
26 | CC1(C)CC(NC(=O)C23CCC(C)(C2Br)C3(C)C)CC(C)(C)N1 (stereo not drawn) | -5.71% (inactive)
27 | CCN1C(=O)/C(=C/C=C2/Sc3ccc4ccccc4c3N2CCO)SC1=S | -5.98% (inactive)
28 | CCN1C(c2ccccc2)=C(c2ccccc2)S/C1=C\C=C1/SC(=S)N(C)C1=O | 15.8% (inactive)
29 | CCCCCC/C=C/c1ccc(OC)c([C@H]2[C@H]3C=CC[C@@H](C)[C@@H]3C(=O)N2Cc2ccccc2)c1 | 6.03% (inactive)
30 | CCN1/C(=C/c2ccc3cc(C)ccc3[n+]2CC)Sc2cc(C)ccc21 | 19.4% (inactive)
31 | CCN1/C(=C\c2ccc3ccccc3[n+]2CC)Sc2cc(C)ccc21 | 11.8% (inactive)
32 | Cc1cc(C)nc(NS(=O)(=O)c2ccc(NS(=O)(=O)c3ccc(C#N)cc3)cc2)n1 | -5.4% (inactive)
33 | COC(=O)CNC(=O)CN(c1ccc(OC)cc1OC)S(=O)(=O)c1ccccc1 | -1.66% (inactive)
34 | Cc1cccc(NC(=O)Cn2c(O)c(N=NC(=O)c3ccncc3)c3ccccc32)c1 | -15.6% (inactive)
35 | CN1CCc2c(sc3c2C(=O)NC(c2cccs2)N3)C1 (stereo not drawn) | 1.19% (inactive)
36 | CN1CCc2c(sc3c2C(=O)NC(c2ccccc2)N3)C1 (stereo not drawn) | -3.09% (inactive)
37 | O=C1NC(c2ccncc2)Nc2sc3c(c21)CCCC3 (stereo not drawn) | 2.95% (inactive)
38 | O=C1NC(c2cccs2)Nc2sc3c(c21)CCCC3 (stereo not drawn) | 3.69% (inactive)
39 | CN1C(=O)/C(=C2\SC(N3CCCCCC3)=NC2=O)c2ccccc21 | 20.3% (inactive)
40 | CCN1C(=O)/C(=C2\SC(N3CCOCC3)=NC2=O)c2ccccc21 | 23.1% (inactive)
41 | CCN1C(=O)/C(=C2\SC(N3CCCCC3)=NC2=O)c2ccccc21 | 14.1% (inactive)
42 | CCCCN1C(=O)/C(=C2\SC(N3CCOCC3)=NC2=O)c2ccccc21 | 8.19% (inactive)
43 | COC(=O)c1sccc1NC(=O)c1ccc(Br)o1 | 3.08% (inactive)
44 | Cc1nc2ccccc2c(=O)n1NC(=O)c1cc(Br)ccc1Cl | 3.26% (inactive)
45 | CCOC(=O)c1c(NC(=O)CNCCO)sc(C)c1C | -0.57% (inactive)
46 | CN(CCCNC(=O)c1cc2c(=O)[nH]c3ccccc3c2n1C)Cc1ccccc1 | -0.58% (inactive)
47 | CCN1CCN(C(=O)c2cc(-c3ccc(Cl)s3)nc3ccccc23)CC1 | -3.92% (inactive)
48 | COc1cc(C(=O)OCC(=O)NC(=O)c2cccn2C)ccc1OC(F)F | 5.75% (inactive)
49 | COc1ccc(Oc2ccccc2/C=N/O)cc1 | -9.31% (inactive)
50 | COc1ccc2nc(-c3ccccn3)[nH]c2c1 | -6.69% (inactive)

Row | SMILES | inhibition
51 | CC(C)(C)c1cc(=O)[nH]c(SCc2ccccc2)n1 | -17.8% (inactive)
52 | Cn1nc(C(F)(F)F)c(CO)c1Sc1ccc(F)cc1 | 5.51% (inactive)
53 | CN(C)c1ccc(/C=C/c2nc3ccccc3c(=O)[nH]2)cc1 | -10.6% (inactive)
54 | CN(C)c1ccc(/C=C/c2ccc3ccccc3n2)cc1 | -37.5% (inactive)
55 | CN(CCCS(=O)(=O)[O-])c1ccc(/C=C/c2ccc3ccccc3[n+]2C)cc1 | -6.52% (inactive)
56 | CC[n+]1c(SC)ccc2cc(OC)ccc21 | -5.15% (inactive)
57 | CC[n+]1c(/C=C/c2ccc(OC)c(OC)c2)ccc2ccccc21 | 3.91% (inactive)
58 | CC[n+]1c(/C=C/c2ccc(OC(C)=O)c(OC)c2)ccc2ccccc21 | 18.9% (inactive)
59 | CC[n+]1cc(C)ccc1/C=C/c1ccc(N(C)C)cc1 | -3.01% (inactive)
60 | C[n+]1c(/C=C/c2ccc3c(c2)OCO3)ccc2ccccc21 | 8.1% (inactive)
61 | O=C(Nc1nc2ccccc2[nH]1)NC1CCCCC1 | -9.13% (inactive)
62 | O=C(N/C=N/OCc1ccc(Cl)cc1Cl)NOCc1c(Cl)cccc1Cl | -13.6% (inactive)
63 | Cc1ccc(S(=O)(=O)NCC(c2ccc3c(c2)OCO3)N2CCN(c3ccccc3)CC2)cc1 (stereo not drawn) | -19.9% (inactive)
64 | Cc1[nH]c(C)c(S(=O)(=O)NCc2ccccc2Cl)c1C(=O)N1CCCC1 | 9.96% (inactive)
65 | c1csc(C(c2nnnn2C2CCCC2)N2CCOCC2)c1 (stereo not drawn) | 5.59% (inactive)
66 | O=C(CCNC(=O)c1ccccc1Cl)Nc1ccccc1N1CCCC1 | -8.83% (inactive)
67 | O=C(NCCN1CCOCC1)c1noc2c1CCc1ccccc1-2 | 1.97% (inactive)
68 | CCCCCN1C(=O)Cn2c(nc3ccccc3c2=O)C1C (stereo not drawn) | 4.12% (inactive)
69 | Cc1noc(/C=C/N(C)C)c1S(=O)(=O)N1CCN(c2ccc(F)cc2)CC1 | 4.41% (inactive)
70 | CN(C)c1ccc(/C=C/c2cc[n+](C)c3ccccc23)cc1 | 58.9% (inactive)
71 | CC[n+]1ccccc1/C=C/c1ccc(N(C)C)cc1 | 8% (inactive)
72 | COC(=O)c1ccc(CNC(=O)c2sccc2-c2ccccc2)cc1 | 4.96% (inactive)
73 | COc1ccc2[nH]c3c(=O)n4c(nc3c2c1)SCC4 | -0.07% (inactive)
74 | CCCCc1ccc(NS(=O)(=O)c2cccc(C(=O)N3CCNC(=O)C3)c2)cc1 | 0.4% (inactive)
75 | Clc1ccc2c(NNc3ccccc3Cl)ccnc2c1 | 6.7% (inactive)

Row | SMILES | inhibition
76 | Oc1ccc(Nc2ccnc3cc(Cl)ccc23)cc1 | 3.37% (inactive)
77 | N/C(=N\N=C\c1ccc2c(c1)OCO2)SC1CC(=O)N(c2ccc(C(=O)O)cc2)C1=O (stereo not drawn) | 1.14% (inactive)
78 | Fc1ccc(Nc2nc(N3CCOCC3)c3ccccc3n2)cc1 | 4.75% (inactive)
79 | Cc1ccc(Nc2nc(N3CCOCC3)c3ccccc3n2)cc1 | 5.53% (inactive)
80 | CCCOc1ccc(C(=O)NCCN2CCOCC2)cc1 | -8.97% (inactive)
81 | O=C1C2C3CCCC3=C3CCCC3C2C(=O)N1c1ccc(F)cc1 (stereo not drawn) | -3.36% (inactive)
82 | CCOc1ccc(NS(=O)(=O)c2ccc(-c3cnc(C4CC4)o3)cc2)cc1 | -5.05% (inactive)
83 | CCSc1nnc(CNc2ccc(C)cc2)n1C | -3.37% (inactive)
84 | Oc1ccc(/C=N/N(Cc2ccccc2)c2ccccc2)c(O)c1O | 19.2% (inactive)
85 | Oc1ccc(/C=N/N(c2ccccc2)c2ccccc2)cc1O | 1.06% (inactive)
86 | COc1ccc(CCC(=O)N(C)CC(=O)Nc2cc(C)ccc2C)cc1 | -11.1% (inactive)
87 | CC(C)OC(=O)c1cc(NC(=O)C2C3C=CC(O3)C2C(=O)O)cc(C(=O)OC(C)C)c1 (stereo not drawn) | 6.16% (inactive)
88 | O=C1[C@H]2[C@@H](C(=O)N1c1cccc3ccccc13)C1(C(=O)c3ccccc3C1=O)N1CCC[C@@H]21 | -0.49% (inactive)
89 | COc1cc(OC)nc(NC(=O)NS(=O)(=O)c2ccccc2Cl)n1 | -10.9% (inactive)
90 | COc1nc(C)nc(NC(=O)NS(=O)(=O)c2ccccc2Cl)n1 | -15.1% (inactive)
91 | C/C(=N\NC(=O)c1cccc(Br)c1)c1cccnc1 | 0.75% (inactive)
92 | CCc1ccc(/C(C)=N/NC(=O)c2ccccn2)cc1 | -11.6% (inactive)
93 | C/C(=N\NC(=O)c1ccccc1OCc1ccc(F)cc1)c1ccccn1 | -7.95% (inactive)
94 | C/C(=N\NC(=O)c1cccc2ccccc12)c1cccs1 | -0.84% (inactive)
95 | O=C(NCCNC(=O)c1ccccc1F)c1ccccn1 | -7.82% (inactive)
96 | C/C(=N\NC(=O)c1ccccc1)c1cccc(Br)c1 | 3.22% (inactive)
97 | C/C(=N\NC(=O)c1cccc2ccccc12)c1cccnc1 | -8.98% (inactive)
98 | C/C(=N/NC(=O)c1ccccn1)c1ccc(O)cc1 | -1.61% (inactive)
